The source of these data is PubChem BioAssay (NCATS).

Records with an inconclusive call do not appear. The source made the active and inactive calls. Calls come from the whole dose curve; as a rule, active = well fitted inhibition curve with a large enough effect; inconclusive = small, poorly fitted or top-dose-only effect; inactive = flat fitted curve, though single readings scatter.
% is set by controls: 0 for no effect and ±100 for the full control effect.

This experiment deals with HaCat. The experiment in a line: Cytotoxic Profiling of Annotated Libraries Using Quantitative High-Throughput Screening (AID 1296008). Note: nearly all actives have a fitted effect of over 60% in size. The conditions noted are these: Five cell lines viability, CellTiter-Glo ATP luminescence, 48-72 h; max response: stronger effect = lower value. Summed up: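 Compounds were pin-transferred onto cells and incubated 48 or 72 hr at 37 degree Celsius, 95% humidity. CellTiter-Glo was added, plates sat 10 min at room temperature, then ATP-coupled luminescence was imaged as the viability read-out.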
A general note: In ATP-based viability assays light output follows the ATP content of the culture.
With `N=C(N)N`, the compound was called inactive.

Regarding `CC(=O)SCC(CC(=O)c1ccc(C)cc1)C(=O)O` (stereo not given), the max response was -9.14% (inactive).

For `CO[C@@]1(NC(=O)Cc2cccs2)C(=O)N2C(C(=O)O)=C(COC(N)=O)CS[C@@H]21`, the compound was classed as inactive.

With `Cc1c(N)c(=O)n(-c2ccccc2)n1C`, the outcome was inactive.

Turning to `CN1CC(=O)N/C1=N/C(=O)Nc1cccc(Cl)c1`, the compound was called inactive.

Regarding `CCCCCCCCCCCCOCCO`, the max response is -12.4% (inactive).

`Nc1ccc([N+](=O)[O-])cc1O`: the max response was 4.66% (inactive).

For the compound `CC1(C)[C@@H](O[C@H]2O[C@H](C(=O)O)[C@@H](O)[C@H](O)[C@H]2O[C@@H]2O[C@H](C(=O)O)[C@@H](O)[C@H](O)[C@H]2O)CC[C@]2(C)[C@H]3C(=O)C=C4[C@@H]5C[C@@](C)(C(=O)O)CC[C@]5(C)CC[C@@]4(C)[C@]3(C)CC[C@@H]12`, the max response was -32.3% (inactive).

In the case of `C/C(=N\O)c1ccc(OCC(=O)N2CCCCC2)cc1`, the max response is 2.33% (inactive).

Consider `CC(=O)c1ccc(OCC(=O)N2CCCCC2)cc1`, for which the max response was -0.673% (inactive).

Take `CCCCCCCC/C=C/C(=O)O`: the outcome was inactive.

As to `CC(C)OC(=O)c1cc(C(=O)OC(C)C)cc([N+](=O)[O-])c1`, the result was inactive.

Consider `Nc1ccc(O)c([N+](=O)[O-])c1`, for which the call was inactive.

With `O=C(O)CC1CC(c2ccccc2)=NO1` (stereo not given), the max response is -1.53% (inactive).

With `O=C(Nc1ccc2c(c1)CCN(Cc1ncn[nH]1)C2)c1ccccc1-c1ccc(C(F)(F)F)cc1`, the max response is 0.241% (inactive).

Turning to `C#CC1(O)CC[C@H]2[C@@H]3CCC4=CCCC[C@@H]4[C@H]3CC[C@@]21C` (stereo not given in full), the result was inactive.

As to `COc1ccnc2c1CCCCC2S(=O)c1nc2ccccc2[nH]1` (stereo not given), the outcome was inactive.

For the compound `CN(C)CCn1nnnc1SCC1=C(C(=O)O)N2C(=O)[C@@H](NC(=O)Cc3csc(N)n3)[C@H]2SC1`, the compound was classed as inactive.

Turning to `CC(C(=O)O)c1ccc(C(=O)c2ccccc2)s1` (stereo not given), the compound was called inactive.

`O=C(O)Cc1ccc2c(c1)C(=O)c1ccccc1CO2`: the max response was 4.48% (inactive).

With `CC(C(=O)O)c1ccc2c(c1)[nH]c1ccc(Cl)cc12` (stereo not given), the max response is 1.94% (inactive) and the compound was classed as inactive.

As for `CC(C)(C)c1nnc(NS(=O)(=O)c2ccc(N)cc2)s1`, the result was inactive.

`C[N+]1(C)[C@@H]2CC(OC(=O)[C@H](CO)c3ccccc3)C[C@H]1[C@@H]1O[C@@H]12` (stereo not given in full): the compound was classed as inactive.

`O=[N+]([O-])c1ccc(CNc2nc(NCc3cccc(C(F)(F)F)c3)nc3nc[nH]c23)cc1`: the max response was 0.807% (inactive).
